Among all 340,000 compounds or so, about 1,000 (0.29%) were called active. These entries were drawn from the full list. Potency and affinity values are given separately. Unmarked numbers belong to inactive results. Cut-off read from the data, not from the text of the source: inconclusive = inhibition above about 27% without an active follow-up result; inactive = below that.
test: H1N1 influenza NS1A inhibitors, functional cell based assay (AID 504329); details: percent inhibition, at 12.5 µM, stronger effect = higher value

| SMILES | inhibition [%] |
| --- | --- |
| O=C(O/N=C/c1ccc(Br)cc1)c1ccc(F)cc1 | 5.19 |
| CCC(C)N(C(=O)COC(=O)CSc1ccc(C)c(C)c1)C1CCS(=O)(=O)C1 (centres undefined) | -5.16 |
| COc1ccc2[nH]c(C(=O)NCc3ccccc3)cc2c1 | 15.2 |
| Clc1ccccc1-c1ccc2ncnc(NCc3cccs3)c2c1 | 9.25 |
| Cc1nc(N2CCCCC2)c2ccsc2n1 | -1.56 |
| Cc1ccc(CN2C(=O)C(=O)c3cc(C)ccc32)cc1 | 3.72 |
| Oc1c(C(c2ccc(Cl)cc2)N2CCCC2)cc(Cl)c2cccnc12 (centres undefined) | -6.42 |
| CN1CCN(C(c2ccc(F)cc2)c2ccc3cccnc3c2O)CC1 (centres undefined) | 7.02 |
| CN1CCN(C(c2ccccn2)c2cc(Cl)c3cccnc3c2O)CC1 (centres undefined) | 14.5 |
| CN1CCN(C(c2ccc(Cl)cc2)c2cc(Cl)c3cccnc3c2O)CC1 (centres undefined) | 2.9 |
| Cc1ccc(C(c2cc(Cl)c3cccnc3c2O)N2CCN(C)CC2)cc1 (centres undefined) | 5.08 |
| CCN1CCN(C(c2ccc(C(F)(F)F)cc2)c2ccc3cccnc3c2O)CC1 (centres undefined) | 16.8 |
| CCCCn1c(N)c(N(CCOC)C(=O)COC(=O)COc2c(C)cccc2C)c(=O)[nH]c1=O | -13 |
| CC(C)(C)c1cc(NC(=O)CSc2nncs2)n(-c2ccccc2)n1 | 1.18 |
| Cc1cc(C(=O)NC(Cc2c[nH]c3ccccc23)C(=O)O)c(C)o1 (centres undefined) | 1.37 |
| COc1ccc(S(=O)(=O)Nc2ccc3c(c2)N(C(C)=O)CCC3)cc1OC | 4.6 |
| O=C(CNS(=O)(=O)c1ccc(F)cc1)N1CCN(c2ccc(F)cc2)CC1 | -9.78 |
| COc1ccc(C(=O)c2sc(Nc3ccc(NC(C)=O)cc3)nc2C)cc1 | -2.13 |
| CN(C)c1ccc(C=C2C=Cc3ccccc32)cc1 | 11.1 |
| CN(C)c1ccc(/C=C2\CCCCC2=O)cc1 | 12.2 |
| COc1cc(C(=O)N=c2sccn2C)c([N+](=O)[O-])cc1OC | -1.77 |
| O=C(Cn1nnc(-c2ccccc2)n1)N1CCN(c2ccc(F)cc2)CC1 | 11.4 |
| COCCCNC(=S)NNC(=O)c1csc(C)n1 | -15.3 |
| COCCCNC(=S)NNC(=O)c1cccnc1 | -5.08 |
| COc1ccc(C(=O)NNC(=O)c2ccccn2)cc1 | -9.69 |

| SMILES | inhibition [%] |
| --- | --- |
| S=C(NCc1ccccn1)Nc1ccc(Cl)c(Cl)c1 | 1.31 |
| CC(C)C(=O)NNC(=O)c1ccccn1 | -2.86 |
| Cc1cccc(NC(=O)NNC(=O)c2ccccn2)c1 | 0.66 |
| COC(=O)c1nc2n(n1)C(c1ccc(OC)c(OC)c1)C(C(=O)OC1CCCCC1)=C(C)N2 (centres undefined) | 1.19 |
| Cc1nnc(NC2CCCCC2)[nH]c1=O | -4.74 |
| COc1ccc(NS(=O)(=O)c2ccc(C(=O)N3CCN(Cc4ccccc4)CC3)cc2)cc1 | 11.9 |
| Cc1onc(-c2c(F)cccc2Cl)c1C(=O)c1ccccc1 | 20 |
| O=C(NCC(c1ccco1)N1CCc2ccccc2C1)c1cccc([N+](=O)[O-])c1 (centres undefined) | -12.3 |
| COc1ccccc1/C=C1\C(=O)NC(=S)N(c2ccccc2)C1=O | -27.6 |
| Cn1c(=O)c2c(nc(NCc3ccccc3)n2C)n(C)c1=O | 1.83 |
| O=C(Nc1csnn1)OCc1ccccc1 | -22.9 |
| Cc1[nH]c2ccccc2c1/C=N/n1cnnc1 | -3.32 |
| Cc1[nH]c2ccccc2c1/C=N/O | -0.17 |
| O=C(c1cccc(S(=O)(=O)N2CCOCC2)c1)N(Cc1ccco1)Cc1cccs1 | 4.9 |
| Oc1ccccc1C=Nc1ccccc1-c1nc2ccccc2[nH]1 | 41.1 |
| Oc1ccccc1C=Nc1cccc2ccccc12 | -4.35 |
| Cc1ccc(Nc2cc(C)nc3c(C)cccc23)cc1 | -2.9 |
| O=S(=O)(NCc1cc(-c2ccccc2Cl)no1)c1ccc(Cl)cc1 | 0.63 |
| COc1ccc(CNc2nc3nc(C)cc(C)n3n2)cc1 | 1.24 |
| CSc1ncccc1C(=O)Nc1cccc(S(=O)(=O)N2CCCC2)c1 | -2.85 |
| O=C(COC(=O)c1ccccc1O)NNC(=O)c1ccc(Br)cc1 | 7.27 |
| O=C(C1CCN(Cc2nc(Cc3cccc(F)c3)no2)CC1)N1CCOCC1 | 7.26 |
| Cc1cccc(CSc2nn3c(=O)c(C)nnc3s2)c1 | -3.29 |
| Cc1nnc2sc(SCC(=O)Nc3nccs3)nn2c1=O | -3.22 |
| Cc1nnc2sc(SCC(=O)Nc3ccc(Br)cc3)nn2c1=O | 24.3 |

| SMILES | inhibition [%] |
| --- | --- |
| Cc1ccc(NC(=O)CSc2nn3c(=O)c(C)nnc3s2)cc1Cl | 12.2 |
| Cc1nnc2sc(SCc3cccc(Cl)c3)nn2c1=O | 2.99 |
| Cc1nnc2sc(SCc3ccc(Cl)cc3)nn2c1=O | -5.29 |
| C=CC(C)(C)c1c(O)c(CC=C(C)C)c(O)c2c(=O)c3ccc(O)c(O)c3oc12 | 4.4 |
| O=C(Cc1cccc(C(F)(F)F)c1)OCC(=O)N1CCN(S(=O)(=O)c2ccc(Cl)cc2)CC1 | -3.3 |
| CCOc1ccc(NC(=O)C2CCCN2C(=O)NC2CCCCC2)cc1 (centres undefined) | 3.03 |
| Cc1ccc2cc(CCNC(=O)C3CCCC3)c(=O)[nH]c2c1 | 9.32 |
| CCC(C)(C)NC(=O)C(c1ccc(OC)cc1)N(C(=O)CCC(=O)Nc1cc(C)on1)c1ccc2c(c1)OCCO2 (centres undefined) | -4.61 |
| CNC(=O)c1[nH]cnc1C(=O)Nc1cccc(C)c1 | -8.44 |
| COc1ccc(OCC(=O)Nc2ccc3c(c2)nc(CCn2ccccc2=O)n3C)cc1 | 5.24 |
| CN1CCN(C(=O)c2ccc3nc(-c4ccccc4)c(-c4ccccc4)nc3c2)CC1 | -4.76 |
| Cc1cc(N2CCN(C)CC2)nc(-c2ccccc2O)n1 | 8.33 |
| O=C(c1ccc(-c2ccccc2)cc1)N1CCN(c2ncccn2)CC1 | 20.6 |
| CC(C)(C)c1ccc(C(=O)N2CCNCC2)cc1 | -7.49 |
| CN1CCN(C(=O)c2ccc3ccccc3c2)CC1 | -18.4 |
| Oc1cc(-c2ccc(N3CCCCC3)nc2)cc2cccnc12 | -0.13 |
| Cc1[nH]c2ccccc2c1C(=O)C(=O)N1CC(C)OC(C)C1 (centres undefined) | -0.55 |
| COc1ccc(NC(=O)CN(C)C(=O)C2CSC3(C)CCC(=O)N23)cc1 (centres undefined) | -5.66 |
| O=C(CCNC(=O)N1CC(=O)Nc2ccccc21)Nc1ccc(Cl)cc1 | -4.42 |
| Cc1cc(C(=O)NN)c2cc(Br)ccc2n1 | -10.8 |
| O=C(c1ccc(F)cc1F)N1CCC(N2CCC(C(=O)N3CCOCC3)CC2)CC1 | 4.56 |
| CCOC(=O)C(=O)Nc1ccccc1C(=O)NCc1ccccc1 | -18.5 |
| CC(C)Cn1cnc2c(c1=N)C(c1ccccc1)C1=C(CC(C)(C)CC1=O)O2 (centres undefined) | 0.81 |
| COc1ccc(C2C(C(=O)c3ccccc3)N3c4ccccc4C=CC3C2[N+](=O)[O-])cc1 (centres undefined) | -12.1 |
| O=C(c1ccco1)[C@@H]1[C@@H]2C(=O)N(c3ccc(F)cc3)C(=O)[C@@H]2[C@H]2C=Cc3ccccc3N21 | 0.66 |

| SMILES | inhibition [%] |
| --- | --- |
| Cc1cc(C)cc(N2C(=O)CCN(Cc3ccccc3)C2=O)c1 | 0.48 |
| CC1=NN(c2ccccc2)C(=O)/C1=C\C=C1\N(C)c2ccccc2C1(C)C | 25.6 |
| CC1=NN(c2ccccc2)C(=O)/C1=C/c1cccc(C)c1 | -0.71 |
| CC1=NN(c2ccccc2)C(=O)/C1=C/N(C)C | 12.1 |
| CC1=NN(c2ccccc2)C(=O)/C1=C/c1cccs1 | 24.1 |
| Cc1c(N=C/C=C2\N(C)c3ccccc3C2(C)C)c(=O)n(-c2ccccc2)n1C | 1.39 |
| CC1=NN(c2ccccc2)C(=O)/C1=C/C=C/c1ccccc1 | 9.01 |
| CC1=NN(c2ccccc2)C(=O)/C1=C/C=C/C=C/N(C)C | 22.1 |
| CC1=NN(c2ccccc2)C(=O)/C1=C/c1ccc(Cl)cc1 | 4.56 |
| CC(=O)Nc1cc(C)c2nc(NC(C)=O)sc2c1 | 8.68 |
| Cc1cc(C)c2nc(N3CCCC(C(=O)NC4CCCC4)C3)sc2c1 (centres undefined) | 1.03 |
| CN(CC(=O)Nc1c(Cl)cccc1Cl)C(=O)CCC1CCCC1 | -7.47 |
| CCOc1ccc(OCCC(=O)OCC(=O)NCc2ccccc2)cc1 | 4.79 |
| Cc1nc2ccccc2c2oc(C(=O)N3CCc4ccccc4C3)cc12 | 14.6 |
| COc1ccccc1C(=O)NC(=O)COC(=O)c1ccc(Cl)cc1[N+](=O)[O-] | 11.3 |
| O=C(N/N=C\C=C\c1ccc2c(c1)OCO2)C1COc2ccccc2O1 (centres undefined) | -2.03 |
| CCOC(=O)CC1=NN(c2ccccc2)C(=O)/C1=C\c1ccc(OC)cc1OC | 17.9 |
| CN1/C(=C\C=C2C(=O)NC(=O)NC2=O)C(C)(C)c2ccccc21 | -3.94 |
| Cc1ccc(N2C(=O)NC(=O)/C(=C\C=C\c3ccco3)C2=O)cc1 | -8.27 |
| O=C1CC(N2C(=O)/C(=C/C=C/c3ccccc3)SC2=S)C(=O)N1c1ccccc1 (centres undefined) | 7.39 |
| COC(=O)CC1=NN(c2ccccc2)C(=O)/C1=C\c1ccc(OC)cc1 | 3.36 |
| O=C(O)c1ccc(N2C(=O)/C(=C/C=C/c3ccccc3)SC2=S)cc1 | -0.2 |
| O=C1NC(=O)N(c2ccccc2)C(=O)/C1=C/C=C/c1ccco1 | -5.11 |
| CN1/C(=C\C=C2C(=O)NC(=S)NC2=O)C(C)(C)c2ccccc21 | 6.82 |
